Of roughly 7,900 targets only a part is listed; those with a hit were picked by preference. About 0.6% of all pairs of compound and target were hits. Values without a mark were called inactive.
Tests used:
Test in all cases: log2 fold change, soluble protein after heating vs DMSO (PISA); higher = thermal stabilisation; K562 cells, 10 uM, 30 min; active = over 0.2 and 3.5 SD of the protein, either way, in both replicates (recomputed)
erlotinib = compound: C#Cc1cccc(Nc2ncnc3cc(OCCOC)c(OCCOC)cc23)c1 [erlotinib]
Summary of the method: (§1)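 For each measurement, 10 μM compound was applied for 30 min to K562 cells at 2×10^6 cells/mL. Aliquots were heated for 3 min across 48°C-58°C, pooled, and extracted in PBS with 0.5% NP-40 at 4°C; the supernatant after 21,000xg for 90 min was soluble protein. This was quantified by TMTpro 16plex LC-MS/MS with channel sums equalised, and thermal stability was reported relative to control samples from duplicates, on a log2 fold-change scale.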

[1] = compound: C/C(=N\NC(=O)C1=CC(=CC=C1)S(=O)(=O)N2CCOCC2)/C3=C(C=CC(=C3)Cl)O
Summary of the method: as §1

[2] = compound: C1=CC(=C(C=C1Cl)C2=NC3=NC=CN=C3C(=N2)NC4=CC=NC=C4)F
Summary of the method: as §1

[3] = compound: C1=CC(=CC=C1C2=NC3=C(N2)C=C(C=C3)C(=O)N)OC4=CC=C(C=C4)Cl
Summary of the method: as §1

[4] = compound: C1=CC2=C(C=CC(=C2)/C=C\3/C(=O)NC(=NCC4=CC=CS4)S3)N=C1
Summary of the method: as §1

[5] = compound: C1=CC2=NC=CN=C2C=C1/C=C/3\C(=O)NC(=O)S3
Summary of the method: as §1

[6] = compound: C1=CC=C(C=C1)C2=NC(=C(N2)C3=CC=NC=C3)C4=CC(=C(C=C4)Cl)O
Summary of the method: as §1

[7] = compound: C1=CC=C2C(=C1)C3=NNC4=CC=CC(=C43)C2=O
Summary of the method: as §1

[8] = compound: C1CCN(C1)C(=O)NC2=CC=CC(=C2)NC3=NC=C(C(=N3)NCCC4=CN=CN4)Br
Summary of the method: as §1

[9] = compound: C1CN(CCC1(CC2=CC=C(C=C2)Cl)N)C3=NC=NC4=C3C=CN4
Summary of the method: as §1

IRAK-1-4 Inhibitor I = compound: C1COCCN1CCN2C3=CC=CC=C3N=C2NC(=O)C4=CC(=CC=C4)[N+](=O)[O-] [IRAK-1-4 Inhibitor I]
Summary of the method: as §1

ibrutinib = compound: C=CC(=O)N1CCC[C@@H](n2nc(-c3ccc(Oc4ccccc4)cc3)c3c(N)ncnc32)C1 [ibrutinib]
Summary of the method: as §1

[10] = compound: CC(=O)c1cnc2ccc(-c3cc(Cl)c(O)c(Cl)c3)nc2c1N[C@H]1CC[C@H](CN(C)C)CC1
Summary of the method: as §1

ralimetinib = compound: CC(C)(C)Cn1c(N)nc2ccc(-c3[nH]c(C(C)(C)C)nc3-c3ccc(F)cc3)nc21 [ralimetinib]
Summary of the method: as §1

[11] = compound: CC(C)(O)CC(=O)NCCn1ccc2ncnc(Nc3ccc(Oc4cccc(C(F)(F)F)c4)c(Cl)c3)c21
Summary of the method: as §1

[12] = compound: CC(C)C1=C2N=C(C=C(N2N=C1)NCC3=CC=CC=C3)NCCCCCCN
Summary of the method: as §1

[13] = compound: CC(C)C[C@@H](C=O)NC(=O)[C@H](CC(C)C)NC(=O)[C@H](CC(C)C)NC(=O)OCc1ccccc1
Summary of the method: as §1

pinometostat = compound: CC(C)N(C[C@H]1O[C@@H](n2cnc3c(N)ncnc32)[C@H](O)[C@@H]1O)[C@H]1C[C@@H](CCc2nc3cc(C(C)(C)C)ccc3[nH]2)C1 [pinometostat]
Summary of the method: as §1

[14] = compound: CC1=C(C(CC(=O)N1)C2=CC=C(C=C2)C(F)(F)F)C(=O)NC3=C(C=C4C(=C3)C=NN4)F
Summary of the method: as §1

[15] = compound: CC1=C(C2=C(C=C1)C(=O)C3=CC=CC=C3N2CCCN)C
Summary of the method: as §1

Sequence of UniProt Q16186 (Q16186 whole entry, looked up): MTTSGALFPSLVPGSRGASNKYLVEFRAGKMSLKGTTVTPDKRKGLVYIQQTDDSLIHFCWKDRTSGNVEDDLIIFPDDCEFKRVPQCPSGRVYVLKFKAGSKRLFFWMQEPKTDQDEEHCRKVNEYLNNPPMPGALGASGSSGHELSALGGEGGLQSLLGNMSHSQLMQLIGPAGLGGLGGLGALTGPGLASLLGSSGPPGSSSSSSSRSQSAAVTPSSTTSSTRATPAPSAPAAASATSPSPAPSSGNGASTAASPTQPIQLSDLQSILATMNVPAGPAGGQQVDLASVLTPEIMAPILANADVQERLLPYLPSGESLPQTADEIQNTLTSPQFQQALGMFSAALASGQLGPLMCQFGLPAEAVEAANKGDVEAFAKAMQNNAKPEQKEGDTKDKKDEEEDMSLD
Sequence of UniProt P17544 (P17544 whole entry, looked up): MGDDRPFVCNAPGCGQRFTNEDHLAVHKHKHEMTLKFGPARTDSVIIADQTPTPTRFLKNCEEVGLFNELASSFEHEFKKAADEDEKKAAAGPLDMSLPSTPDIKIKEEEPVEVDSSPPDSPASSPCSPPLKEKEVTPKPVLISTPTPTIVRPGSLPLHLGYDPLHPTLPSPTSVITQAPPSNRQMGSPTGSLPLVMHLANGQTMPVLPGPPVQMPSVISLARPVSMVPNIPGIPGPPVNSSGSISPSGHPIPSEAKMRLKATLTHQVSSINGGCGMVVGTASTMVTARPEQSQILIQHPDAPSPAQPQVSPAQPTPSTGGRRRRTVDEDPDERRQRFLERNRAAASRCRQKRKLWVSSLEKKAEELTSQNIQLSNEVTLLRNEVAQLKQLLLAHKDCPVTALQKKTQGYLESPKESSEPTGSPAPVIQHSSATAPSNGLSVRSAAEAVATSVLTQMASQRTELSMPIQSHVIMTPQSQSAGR
Sequence of UniProt Q9NUQ2 (Q9NUQ2 whole entry, looked up): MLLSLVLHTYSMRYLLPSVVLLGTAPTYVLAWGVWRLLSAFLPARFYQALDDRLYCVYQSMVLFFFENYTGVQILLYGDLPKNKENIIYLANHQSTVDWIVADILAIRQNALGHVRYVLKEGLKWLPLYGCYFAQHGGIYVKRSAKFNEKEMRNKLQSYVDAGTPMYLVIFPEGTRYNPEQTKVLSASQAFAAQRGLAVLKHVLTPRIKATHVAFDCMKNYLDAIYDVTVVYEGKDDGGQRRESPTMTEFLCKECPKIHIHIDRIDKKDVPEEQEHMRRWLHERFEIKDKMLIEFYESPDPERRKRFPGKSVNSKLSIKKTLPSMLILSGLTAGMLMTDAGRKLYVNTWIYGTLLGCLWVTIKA
Sequence of UniProt Q5JTZ9 (Q5JTZ9 whole entry, looked up): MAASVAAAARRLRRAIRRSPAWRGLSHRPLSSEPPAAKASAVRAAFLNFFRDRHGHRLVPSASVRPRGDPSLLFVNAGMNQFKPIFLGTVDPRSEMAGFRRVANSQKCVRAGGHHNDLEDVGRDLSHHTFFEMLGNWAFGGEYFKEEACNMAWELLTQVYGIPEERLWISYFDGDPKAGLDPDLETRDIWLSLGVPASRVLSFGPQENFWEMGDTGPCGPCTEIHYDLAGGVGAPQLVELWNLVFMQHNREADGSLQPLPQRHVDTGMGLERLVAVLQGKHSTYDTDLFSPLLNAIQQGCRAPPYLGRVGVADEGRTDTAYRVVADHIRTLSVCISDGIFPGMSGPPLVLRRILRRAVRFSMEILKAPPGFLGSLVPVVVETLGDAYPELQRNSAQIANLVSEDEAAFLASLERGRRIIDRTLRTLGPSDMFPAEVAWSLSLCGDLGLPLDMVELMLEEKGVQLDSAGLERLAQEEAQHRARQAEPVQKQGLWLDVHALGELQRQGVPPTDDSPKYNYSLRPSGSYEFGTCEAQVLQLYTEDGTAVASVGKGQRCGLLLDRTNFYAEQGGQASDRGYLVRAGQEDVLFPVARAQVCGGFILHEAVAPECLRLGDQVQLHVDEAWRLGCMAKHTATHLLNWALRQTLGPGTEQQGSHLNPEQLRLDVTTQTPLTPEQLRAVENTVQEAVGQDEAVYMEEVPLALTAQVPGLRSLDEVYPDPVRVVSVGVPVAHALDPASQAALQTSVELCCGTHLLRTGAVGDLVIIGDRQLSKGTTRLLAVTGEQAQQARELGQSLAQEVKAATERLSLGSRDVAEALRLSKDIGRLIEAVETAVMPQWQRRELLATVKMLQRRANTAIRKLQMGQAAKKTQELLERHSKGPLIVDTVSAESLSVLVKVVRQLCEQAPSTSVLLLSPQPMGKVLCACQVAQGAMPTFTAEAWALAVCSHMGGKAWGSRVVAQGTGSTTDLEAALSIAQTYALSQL
Sequence of UniProt O00170 (O00170 whole entry, looked up): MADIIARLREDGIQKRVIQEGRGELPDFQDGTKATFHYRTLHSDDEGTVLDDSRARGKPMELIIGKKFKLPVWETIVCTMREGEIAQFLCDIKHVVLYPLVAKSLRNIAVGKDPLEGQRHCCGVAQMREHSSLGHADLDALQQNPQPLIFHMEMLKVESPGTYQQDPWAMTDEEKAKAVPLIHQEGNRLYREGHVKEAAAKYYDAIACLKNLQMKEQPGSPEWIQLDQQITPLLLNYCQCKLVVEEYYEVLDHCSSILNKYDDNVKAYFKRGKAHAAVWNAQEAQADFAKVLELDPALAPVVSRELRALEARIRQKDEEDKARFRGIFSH
Sequence of UniProt O00116 (O00116 whole entry, looked up): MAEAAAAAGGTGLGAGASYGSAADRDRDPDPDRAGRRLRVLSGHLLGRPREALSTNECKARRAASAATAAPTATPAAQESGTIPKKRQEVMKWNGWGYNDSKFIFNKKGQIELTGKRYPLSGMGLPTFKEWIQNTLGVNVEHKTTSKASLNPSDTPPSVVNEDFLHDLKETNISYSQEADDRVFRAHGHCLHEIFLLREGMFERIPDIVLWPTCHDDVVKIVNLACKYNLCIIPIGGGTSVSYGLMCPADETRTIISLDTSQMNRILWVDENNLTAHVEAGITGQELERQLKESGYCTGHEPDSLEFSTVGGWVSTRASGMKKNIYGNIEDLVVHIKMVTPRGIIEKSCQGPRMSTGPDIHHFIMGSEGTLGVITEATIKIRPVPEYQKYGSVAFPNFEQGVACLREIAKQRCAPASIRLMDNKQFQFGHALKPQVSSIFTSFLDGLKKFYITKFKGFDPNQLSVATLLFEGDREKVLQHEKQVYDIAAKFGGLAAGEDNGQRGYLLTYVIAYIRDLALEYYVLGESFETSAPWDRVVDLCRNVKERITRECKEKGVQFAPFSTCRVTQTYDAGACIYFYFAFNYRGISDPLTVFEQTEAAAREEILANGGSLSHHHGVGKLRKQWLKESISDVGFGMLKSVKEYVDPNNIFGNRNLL
Sequence of UniProt Q6QNY0 (Q6QNY0 whole entry, looked up): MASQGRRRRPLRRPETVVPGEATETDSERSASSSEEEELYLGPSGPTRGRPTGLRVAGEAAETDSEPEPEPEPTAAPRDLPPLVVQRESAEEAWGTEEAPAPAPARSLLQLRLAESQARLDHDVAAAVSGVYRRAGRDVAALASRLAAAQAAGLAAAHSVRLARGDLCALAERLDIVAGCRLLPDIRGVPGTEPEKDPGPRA
Sequence of UniProt P35612 (P35612 whole entry, looked up): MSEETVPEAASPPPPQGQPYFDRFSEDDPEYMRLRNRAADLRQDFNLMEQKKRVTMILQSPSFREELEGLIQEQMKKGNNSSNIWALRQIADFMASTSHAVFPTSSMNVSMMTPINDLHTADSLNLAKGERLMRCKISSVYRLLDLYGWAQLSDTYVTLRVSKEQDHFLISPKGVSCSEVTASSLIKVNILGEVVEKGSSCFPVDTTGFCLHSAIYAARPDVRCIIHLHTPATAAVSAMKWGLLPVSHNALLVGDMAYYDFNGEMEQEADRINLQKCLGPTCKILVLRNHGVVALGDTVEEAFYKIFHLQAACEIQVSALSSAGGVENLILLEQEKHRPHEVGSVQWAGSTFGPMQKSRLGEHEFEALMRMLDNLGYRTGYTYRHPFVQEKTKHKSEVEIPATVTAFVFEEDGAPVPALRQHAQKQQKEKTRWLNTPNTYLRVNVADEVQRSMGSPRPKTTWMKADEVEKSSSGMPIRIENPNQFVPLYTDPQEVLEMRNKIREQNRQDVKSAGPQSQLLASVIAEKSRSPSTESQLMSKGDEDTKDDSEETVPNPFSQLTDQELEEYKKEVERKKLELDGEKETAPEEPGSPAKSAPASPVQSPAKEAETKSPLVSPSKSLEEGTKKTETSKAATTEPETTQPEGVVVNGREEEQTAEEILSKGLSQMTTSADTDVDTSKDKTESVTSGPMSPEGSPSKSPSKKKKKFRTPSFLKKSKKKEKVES
Sequence of UniProt Q8N6H7 (Q8N6H7 whole entry, looked up): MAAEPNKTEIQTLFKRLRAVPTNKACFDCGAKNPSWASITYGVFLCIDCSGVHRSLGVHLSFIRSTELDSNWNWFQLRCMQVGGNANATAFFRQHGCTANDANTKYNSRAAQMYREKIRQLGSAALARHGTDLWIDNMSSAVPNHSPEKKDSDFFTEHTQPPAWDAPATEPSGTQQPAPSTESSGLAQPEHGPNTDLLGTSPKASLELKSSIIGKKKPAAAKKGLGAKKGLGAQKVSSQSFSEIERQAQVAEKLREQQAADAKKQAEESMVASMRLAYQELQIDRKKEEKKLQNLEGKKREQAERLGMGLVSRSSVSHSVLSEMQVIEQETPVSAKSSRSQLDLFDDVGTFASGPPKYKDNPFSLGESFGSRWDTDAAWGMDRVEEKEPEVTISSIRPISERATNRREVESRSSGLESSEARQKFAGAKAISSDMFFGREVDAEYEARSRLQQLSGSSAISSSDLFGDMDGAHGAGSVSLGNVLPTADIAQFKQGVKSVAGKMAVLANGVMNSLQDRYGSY
Sequence of UniProt Q86WA6 (Q86WA6 whole entry, looked up): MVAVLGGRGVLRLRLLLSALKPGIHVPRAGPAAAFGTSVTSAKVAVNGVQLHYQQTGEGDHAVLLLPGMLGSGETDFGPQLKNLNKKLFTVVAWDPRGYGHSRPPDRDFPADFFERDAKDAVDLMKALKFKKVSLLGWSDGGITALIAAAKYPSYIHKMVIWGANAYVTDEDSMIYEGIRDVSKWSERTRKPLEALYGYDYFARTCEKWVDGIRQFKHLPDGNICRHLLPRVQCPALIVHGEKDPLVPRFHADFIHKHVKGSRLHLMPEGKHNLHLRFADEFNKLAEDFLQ

| Target | log2 fold change (erlotinib) | log2 fold change [1] | log2 fold change [2] | log2 fold change [3] | log2 fold change [4] | log2 fold change [5] | log2 fold change [6] | log2 fold change [7] | log2 fold change [8] | log2 fold change [9] | log2 fold change (IRAK-1-4 Inhibitor I) | log2 fold change (ibrutinib) | log2 fold change [10] | log2 fold change (ralimetinib) | log2 fold change [11] | log2 fold change [12] | log2 fold change [13] | log2 fold change (pinometostat) | log2 fold change [14] | log2 fold change [15] |
| --- | --- | --- | --- | --- | --- | --- | --- | --- | --- | --- | --- | --- | --- | --- | --- | --- | --- | --- | --- | --- |
| BPHL (UniProt Q86WA6) | -0.016 | 0.053 | 0.057 | -0.016 | 0.142 | 0.058 | -0.028 | 0.02 | -0.38 (active) | 0.182 | 0.009 | -0.062 | -0.034 | -0.045 | -0.023 | 0.123 | 0.071 | 0.061 | 0.016 | -0.244 |
| AGPAT5 (UniProt Q9NUQ2) | 0.042 | -0.019 | -0.003 | 0.014 | 0.009 | 0.048 | 0.07 | -0.001 | -0.017 | 0.079 | 0.047 | 0.003 | 0.062 | -0.037 | 0.03 | -0.163 | 0.002 | 0.007 | -0.001 | 0.021 |
| ATP12A isoform 2 (UniProt P54707) | 0.01 | -0.002 | 0.025 | 0.014 | 0.007 | 0.026 | 0.025 | -0.049 | -0.051 | 0.05 | 0.013 | 0.009 | -0.033 | -0.031 | -0.036 | 0.162 | -0.005 | -0.03 | -0.02 | 0.086 |
| BLOC1S3 (UniProt Q6QNY0) | 0.027 | -0.009 | 0.04 | -0.003 | 0.093 | 0.012 | 0.031 | -0.052 | -0.032 | 0.052 | 0.018 | -0.037 | 0.427 (active) | -0.033 | -0.058 | 0.005 | -0.045 | -0.041 | -0.01 | 0.076 |
| ADD2 (UniProt P35612) | 0.008 | -0.011 | 0.025 | 0.004 | -0.004 | 0.022 | 0.012 | -0.005 | 0.004 | 0.016 | 0.04 | 0.009 | -0.172 | -0.021 | -0.004 | 0.042 | -0.024 | -0.015 | 0.01 | 0.029 |
| ARPP19 (UniProt P56211) | -0.01 | 0.003 | 0.076 | -0.032 | -0.061 | 0.041 | 0.026 | 0.014 | -0.024 | -0.018 | 0.052 | -0.009 | 0 | 0.048 | -0.051 | 0.048 | -0.071 | -0.157 | 0.069 | -0.074 |
| AGPS (UniProt O00116) | 0.046 | 0.055 | 0.092 | 0.256 (active) | 0.055 | 0.031 | 0.175 | 0.043 | -0.01 | 0.077 | 0.025 | -0.005 | -0.028 | 0.007 | -0.008 | -0.123 | -0.025 | -0.041 | -0.025 | 0.031 |
| AIP (UniProt O00170) | 0.035 | 0.096 | 0.133 | -0.006 | 0.042 | 0.048 | -0.01 | 0.011 | 0.005 | -0.026 | 0 | -0.047 | 0.007 | 0.006 | -0.094 | -0.074 | -0.018 | -0.027 | -0.035 | -0.026 |
| AARS2 (UniProt Q5JTZ9) | 0.148 | -0.035 | 0.058 | -0.019 | 0.083 | 0.011 | 0.025 | 0.021 | -0.003 | 0.021 | 0 | -0.025 | -0.025 | -0.011 | -0.099 | -0.15 | -0.013 | 0.006 | 0.002 | 0.048 |
| BCL9L (UniProt Q86UU0) | 0.01 | -0.256 | -0.008 | 0.049 | 0.036 | -0.048 | -0.128 | 0.07 | -0.052 | 0.091 | -0.045 | 0 | 0.04 | -0.024 | -0.009 | 0.015 | 0.092 | 0.013 | 0.006 | 0.101 |
| ADRM1 (UniProt Q16186) | -0.069 | -0.038 | -0.007 | 0.006 | 0.034 | 0.033 | 0.028 | 0.046 | -0.017 | -0.076 | -0.096 | -0.111 | 0.033 | 0.065 | -0.077 | -0.005 | -0.064 | 0.015 | -0.022 | 0.04 |
| ATF7 isoform 6 (UniProt P17544) | -0.011 | -0.148 | -0.043 | 0.021 | 0.032 | -0.055 | 0.08 | 0.085 | -0.004 | -0.117 | -0.031 | 0.199 | 0.183 | 0.089 | -0.042 | 0.138 | -0.14 | 0.019 | -0.082 | 0.22 |
| ACAP2 (UniProt Q15057) | -0.002 | 0.054 | 0.062 | -0.05 | 0.056 | 0.037 | -0.032 | -0.012 | -0.042 | -0.013 | -0.033 | -0.012 | -0.038 | 0 | -0.031 | -0.065 | 0.061 | 0.029 | -0.036 | 0.004 |
| BRD8 (UniProt Q9H0E9) | -0.057 | -0.036 | -0.067 | 0.068 | -0.005 | 0.037 | -0.074 | -0.064 | 0.016 | -0.058 | 0 | -0.014 | -0.009 | -0.022 | -0.012 | -0.013 | 0.098 | 0.001 | 0.03 | -0.019 |
| ALDH2 (UniProt P05091) | -0.009 | 0.121 | 0.039 | 0.021 | 0.096 | 0.022 | -0.019 | 0.097 | -0.041 | 0.02 | 0.005 | 0.002 | -0.005 | -0.086 | -0.037 | 0.018 | -0.032 | -0.034 | -0.046 | 0.063 |
| ARFGAP2 (UniProt Q8N6H7) | 0.017 | 0.034 | 0.019 | -0.016 | 0.06 | 0 | -0.01 | -0.007 | -0.053 | -0.009 | -0.016 | -0.064 | -0.014 | -0.001 | -0.032 | 0.062 | -0.005 | 0.046 | -0.006 | 0.005 |
